Where “and” joins values, the source holds several entries; their conditions need not be identical. Equal entries are not always repeated. Records with an inconclusive call do not appear. Calls of active or inactive are those of the source. Unless noted, the call rests on the fitted dose curve; in most records, active means well fitted curve in the direction sought with a large enough effect in the repeat runs; inconclusive means weak or mixed curves; inactive means no such curve, though single readings can be large; an effect the other way counts as inactive or inconclusive.
Legend:
[1] = qHTS assay for small molecules that induce genotoxicity in human embryonic kidney cells expressing luciferase-tagged ATAD5 (AID 651632); further: nearly all actives have a fitted effect of over 15% in size; further: potency means the concentration at half of the fitted maximal effect
In short: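 A rise in luciferase signal from ATAD5-tagged HEK293T cells marks genetic stress. Cells were exposed to compounds for 16 hr at 37C, 5% CO2, then luciferase was quantified after a 30 min room-temperature incubation with Amplite.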

[2] = qHTS assay for small molecule agonists of the p53 signaling pathway - cell viability (AID 651633; calls by dose curve; further: nearly all actives have a fitted effect of over 30% in size; further: potency means the concentration at half of the fitted maximal effect)
In short: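 p53RE-bla cells were treated with compound for 16 hours at 37 C. Cytotoxicity was then measured as CellTiter-Glo luminescence after 30 min at room temperature.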

[3] = qHTS assay for small molecules that induce genotoxicity in human embryonic kidney cells expressing luciferase-tagged ATAD5 - cell viability (AID 651634; calls by dose curve; further: nearly all actives have a fitted effect of over 25% in size; further: potency means the concentration at half of the fitted maximal effect)
In short: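 Cytotoxicity counter-readout: after 15.5 hr compound treatment at 37C, live-cell protease activity in ATAD5-luciferase HEK293T cells measured by CellTiter-Fluor fluorescence, 30 min development at 37C.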

[4] = qHTS assay for small molecule disruptors of the mitochondrial membrane potential - cell viability (AID 720634; calls by dose curve; further: nearly all actives have a fitted effect of over 20% in size; further: potency means the concentration at half of the fitted maximal effect)
In short: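 Cytotoxicity was quantified from ATP content by CellTiter-Glo luminescence in the same wells as the MMP dye read-out. HepG2 (2,000 cells/well) were plated overnight and exposed to compounds for 1 hr at 37 C.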

[5] = qHTS assay for small molecule disruptors of the mitochondrial membrane potential (AID 720635); further: potency means the concentration at half of the fitted maximal effect
In short: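 HepG2 cells exposed to compound 1 hr at 37C, then Mito-MPS dye 30 min. Ratio read of aggregate (540/590 nm) versus monomer (490/535 nm) fluorescence.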

[6] = qHTS assay to test for compound auto fluorescence at 590 nm (red) in HepG2 cells (AID 720674)
In short: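 Seeding: 2,000 HepG2 cells/well, MEM/10% FBS, overnight 37 C. Dosing: compound vs DMSO. Incubation: 1 hr, 37 C, 5% CO2. Read: fluorescence 540 ex/590 em, Rose Bengal sodium as red reference.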

[7] = qHTS assay to test for compound auto fluorescence at 535 nm (green) in HepG2 cells (AID 720675)
[8] = qHTS assay to test for compound auto fluorescence at 460 nm (blue) in HEK293 cells (AID 720678); further: potency means the concentration at half of the fitted maximal effect
In short: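 HEK293, 2,000 cells/well, 10% dialyzed FBS; attach 4-5 hr 37C; pin compound or DMSO; o/n 37C/5% CO2; fluorescence 405/460 nm; triamterene-equivalent units.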

[9] = qHTS assay to test for compound auto fluorescence at 590 nm (red) in HEK293 cells (AID 720679)
In short: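 Intensity at 540nm excitation and 590nm emission is reported as Rose Bengal sodium-equivalent autofluorescence. Measurements followed overnight exposure (37C, 5% CO2) of HEK293 cells, 2,000 per well, to 23 nL compound.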

[10] = qHTS assay to test for compound auto fluorescence at 535 nm (green) in HEK293 cells (AID 720680)
[11] = qHTS assay to test for compound auto fluorescence at 535 nm (green) in HEK293 cell free culture (AID 720682)
In short: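 Read-out: 485/535 nm fluorescence intensity, calibrated against fluorescein. Medium only (DMEM + 10% FBS, no cells); test compound or DMSO vehicle added by pintool before plate reading.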

[12] = qHTS assay to test for compound auto fluorescence at 590 nm (red) in HEK293 cell free culture (AID 720683)
In short: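 Cell-free wells of DMEM with 10% FBS received compound, and intrinsic fluorescence was read at excitation/emission 540/590 nm. Values expressed as equivalence to Rose Bengal sodium.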

[13] = qHTS assay to test for compound auto fluorescence at 590 nm (red) in HepG2 cell free culture (AID 720684)
In short: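 Auto fluorescence equivalency versus Rose Bengal sodium, red channel Ex/Em 540/590 nm; compounds in cell-free MEM/10% FBS; DMSO vehicle control.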

[14] = qHTS assay to test for compound auto fluorescence at 460 nm (blue) in HepG2 cell free culture (AID 720685)
In short: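 Cell-free plates of MEM plus 10% FBS received 23 nL compound or DMSO vehicle; blue-channel (405/460 nm) intensity scored against triamterene as reference fluorophore.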

[15] = qHTS assay to test for compound auto fluorescence at 460 nm (blue) in HepG2 cells (AID 720687); further: potency means the concentration at half of the fitted maximal effect
In short: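 HepG2 cells in MEM with 10% FBS, attached overnight at 37 C, were exposed to compound or DMSO for 1 hr at 37 C, 5% CO2. Blue fluorescence was read at 405/460 nm, with triamterene as reference fluorophore.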

[16] = biological target: Glucocorticoid receptor (Homo sapiens) (UniProt P04150); assay: qHTS assay to identify small molecule agonists of the glucocorticoid receptor (GR) signaling pathway (AID 720691; active means well fitted activation curve with a large enough effect in the signal ratio in the repeat runs, not every such curve was filed as active; the % refers to the signal ratio)
Chain of Glucocorticoid receptor (Homo sapiens) (P04150 whole entry, looked up): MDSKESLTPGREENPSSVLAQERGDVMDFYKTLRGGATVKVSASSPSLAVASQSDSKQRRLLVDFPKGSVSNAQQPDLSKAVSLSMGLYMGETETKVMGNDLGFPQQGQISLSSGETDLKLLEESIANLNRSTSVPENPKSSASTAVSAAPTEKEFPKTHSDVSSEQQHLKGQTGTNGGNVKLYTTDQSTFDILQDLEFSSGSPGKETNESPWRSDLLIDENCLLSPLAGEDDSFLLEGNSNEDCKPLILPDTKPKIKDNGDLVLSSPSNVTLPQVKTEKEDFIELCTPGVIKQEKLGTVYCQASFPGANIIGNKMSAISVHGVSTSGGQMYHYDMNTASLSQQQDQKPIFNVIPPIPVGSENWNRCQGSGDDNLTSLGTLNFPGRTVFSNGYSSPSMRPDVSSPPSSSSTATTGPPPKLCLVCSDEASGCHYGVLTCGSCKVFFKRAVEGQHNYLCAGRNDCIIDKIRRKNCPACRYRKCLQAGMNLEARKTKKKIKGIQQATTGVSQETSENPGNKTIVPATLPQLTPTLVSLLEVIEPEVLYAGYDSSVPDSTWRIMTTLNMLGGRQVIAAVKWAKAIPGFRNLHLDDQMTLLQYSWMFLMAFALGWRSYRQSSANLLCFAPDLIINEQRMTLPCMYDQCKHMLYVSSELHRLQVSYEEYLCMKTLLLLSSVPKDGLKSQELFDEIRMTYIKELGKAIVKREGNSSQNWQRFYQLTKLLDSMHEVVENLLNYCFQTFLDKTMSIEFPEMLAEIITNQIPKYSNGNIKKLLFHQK
In short: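 Agonist-mode qHTS in HeLa cells stably expressing a glucocorticoid-response-element beta-lactamase reporter. Fluorescence intensity read with FRET substrate (2 h, room temperature) after 18 h compound treatment at 37 C.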

[17] = qHTS assay to test for compound auto fluorescence at 535 nm (green) in HepG2 cell free culture (AID 720686)
[18] = qHTS assay to test for compound auto fluorescence at 460 nm (blue) in HEK293 cell free culture (AID 720681); further: potency means the concentration at half of the fitted maximal effect
In short: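 Compounds were added to cell-free DMEM with 10% FBS and fluorescence read directly. The blue channel used 405 nm excitation and 460 nm emission, with triamterene as the reference fluorophore.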

[19] = biological target: Glucocorticoid receptor (Homo sapiens) (UniProt P04150); assay: qHTS assay to identify small molecule antagonists of the glucocorticoid receptor (GR) signaling pathway (AID 720692; active means well fitted inhibition curve with a large enough effect in the signal ratio in the repeat runs, not every such curve was filed as active; the % refers to the signal ratio)
In short: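 Inhibition of dexamethasone-driven (5 nM final) beta-lactamase expression was measured in GRE-reporter HeLa cells over 18 h at 37C. Fluorescence was read after 2 h with the B/G FRET substrate at room temperature.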
On the % scale 0 is the no-effect control and ±100 the full control effect; tags describe the fitted curve by direction and shape or compound fluorescence and quenching.

CN(C)c1ccc(C(=C2C=CC(=[N+](C)C)C=C2)c2ccc(N(C)C)cc2)cc1
inactive: Potency [1] | Potency [6] | Potency [7] | Potency [8] | Potency [9] | Potency [10] | Potency [11] | Potency [12] | Potency [13] | Potency [14] | Potency [15] | Potency [16]
active: Potency [2] 10.6 µM and 9.64 µM and 30.6 µM | Potency [3] 11.9 µM and 21.6 µM and 24.3 µM | Potency [4] 54.2 µM | Potency [5] 139 nM and 30.5 nM and 68.6 nM

CCOc1ccc2ccccc2c1C(=O)N[C@@H]1C(=O)N2[C@@H]1SC(C)(C)[C@@H]2C(=O)O
inactive: Potency [1] | Potency [2] | Potency [3] | Potency [4] | Potency [5] | fluorescence, relative to Rose Bengal [6] 0.528% [at 18.6 µM] | fluorescence, % of fluorescein control [7] -0.0692% [at 18.6 µM] | fluorescence, % of triamterene [8] 0.458% [at 18.6 µM] | fluorescence, % of fluorescent control [9] 0.326% [at 18.6 µM] | fluorescence, % of fluorescein [10] 0.0057% [at 18.6 µM] | fluorescence, % of fluorescent control [12] 0.0898% [at 18.6 µM] | fluorescence, % of Rose Bengal [13] -0.0711% [at 18.6 µM] | fluorescence, % of fluorescent control [14] 0.462% [at 18.6 µM] | fluorescence, % of fluorescein control [17] 0.0405% [at 18.6 µM] | fluorescence, % of fluorescent control [15] 0.172% [at 18.6 µM] | Potency [16]

Cc1c(C)c([N+](=O)[O-])c(C(C)(C)C)c([N+](=O)[O-])c1C
active: Potency [5] 30.6 µM
inactive: Potency [1] | Potency [2] | Potency [3] | Potency [6] | Potency [7] | Potency [8] | Potency [9] | Potency [10] | Potency [18] | Potency [11] | Potency [12] | Potency [13] | Potency [14] | Potency [17] | Potency [15]

Cc1cc(-n2nc3ccc(Cl)cc3n2)c(O)c(C(C)(C)C)c1
inactive: Potency [1] | Potency [2] | Potency [3] | Potency [4] | Potency [5] | Potency [6] | Potency [7] | Potency [8] | Potency [10] | Potency [11] | Potency [12] | Potency [13] | Potency [14] | Potency [15] | Potency [16] | Potency [19]

Cc1cc(=O)oc2cc(O)cc(O)c12
active: Potency [5] 61.3 µM | Potency [8] 39.8 µM [fluorescent] | Potency [18] 39.8 µM | Potency [15] 35.5 µM [fluorescent]
inactive: Potency [1] | Potency [2] | Potency [3] | Potency [4] | Potency [6] | Potency [7] | Potency [10] | Potency [11] | Potency [12] | Potency [13] | Potency [17]

Cc1c(F)c(N2CCNC(C)C2)cc2c1c(=O)c(C(=O)O)cn2C1CC1 (configuration not stated)
inactive: Potency [1] | Potency [2] | Potency [3] | Potency [4] | Potency [6] | Potency [7] | Potency [8] | Potency [9] | Potency [10] | Potency [18] | Potency [11] | Potency [12] | Potency [13] | Potency [14] | Potency [17] | Potency [15] | Potency [16] | Potency [19]

C=C(C)C(=O)OCCCCCCCCCC
inactive: Potency [1] | Potency [2] | Potency [3] | Potency [4] | Potency [6] | Potency [7] | Potency [8] | Potency [9] | Potency [10] | Potency [18] | Potency [11] | Potency [12] | Potency [13] | Potency [14] | Potency [17] | Potency [15] | Potency [16]

C=CC(=O)OCCOC(=O)C=C
inactive: Potency [2] | Potency [4] | Potency [6] | Potency [7] | Potency [8] | Potency [9] | Potency [10] | Potency [18] | Potency [11] | Potency [12] | Potency [13] | Potency [14] | Potency [15] | Potency [16]
active: Potency [1] 21.7 µM | Potency [3] 61.1 µM

[Cu+]
inactive: Potency [1] | Potency [2] | Potency [3] | Potency [4] | Potency [6] | Potency [7] | Potency [8] | Potency [9] | Potency [10] | Potency [18] | Potency [12] | Potency [13] | Potency [14] | Potency [17] | Potency [15]

CCCCCCCCCCCCCCCC[N+](C)(C)CC
inactive: Potency [1] | Potency [6] | Potency [7] | Potency [8] | Potency [10] | Potency [18] | Potency [12] | Potency [13] | Potency [14] | Potency [17]
active: Potency [2] 26.6 µM and 61.3 µM | Potency [3] 29.8 µM and 24.4 µM | Potency [4] 61.3 µM | Potency [5] 6.68 µM and 27.4 µM

CC(C)Cn1cnc2c(N)nc3ccccc3c21
inactive: Potency [1] | Potency [2] | Potency [3] | Potency [4] | Potency [5] | Potency [6] | Potency [7] | Potency [8] | Potency [9] | Potency [10] | Potency [18] | Potency [12] | Potency [13] | Potency [14] | Potency [17] | Potency [15] | Potency [16] | Potency [19]

CC1(C)CCC[C@]2(C)[C@H]3CCO[C@]3(C)CC[C@@H]12
inactive: Potency [1] | Potency [2] | Potency [3] | Potency [4] | Potency [6] | Potency [7] | Potency [8] | Potency [9] | Potency [10] | Potency [18] | Potency [11] | Potency [12] | Potency [13] | Potency [14] | Potency [17] | Potency [15] | Potency [16]

CC[N+](CC)(CC)CCOc1ccc(/C=C/c2ccccc2)cc1
inactive: Potency [1] | Potency [2] | Potency [3] | Potency [4] | Potency [5] | Potency [6] | Potency [7] | Potency [8] | Potency [10] | Potency [18] | Potency [11] | Potency [12] | Potency [13] | Potency [14] | Potency [17] | Potency [15] | Potency [16] | Potency [19]
